Data: PubChem BioAssay AID1159580 (chemical genetic matrix, 2015)
Where “and” joins values, the source holds several entries; their conditions need not be identical. Identical values can stand only once. Hit rate of the full screen: of about 5,500 compounds, about 2,000 (36%) were called active. About 18% were inconclusive and are not listed. Cut-off read from the data, not from the text of the source: active = normalized growth mostly below about 0.91 (no sharp cut-off); inconclusive = no clear call, values can overlap the other calls; inactive = mostly above about 0.92. This is one part of the list.

Experiment: chemical genetic growth profiling, strain panel (AID 1159580);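 note: tested at 20 µM; growth read once vehicle control cultures reached saturation at 30 °C; 1 = growth at the plate median or of vehicle wells; lower values mean less growth of the strain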
Conditions: growth OD

Measured: normalized growth

CC12CC3CC(C)(C1)CC(N)(C3)C2
inactive: S. cerevisiae deletion strains, locus YJR075W, strain HOC1, stronger effect = lower value 1.01 | S. cerevisiae deletion strains, locus YKL009W, strain mrt4, stronger effect = lower value 1.03 | S. cerevisiae deletion strains, locus YKL068W, stronger effect = lower value 0.999 | S. cerevisiae deletion strains, locus YKL085W, strain MDH1 (second series), stronger effect = lower value 0.996 | S. cerevisiae deletion strains, locus YKL085W, strain MDH1, stronger effect = lower value 0.996 | S. cerevisiae deletion strains, locus YKL160W, strain elf1, stronger effect = lower value 1 | S. cerevisiae deletion strains, locus YKL190W, strain CNB1, stronger effect = lower value 0.999 | S. cerevisiae deletion strains, locus YKR001C, strain vps1, stronger effect = lower value 1.02 | S. cerevisiae deletion strains, locus YKR026C, strain gcn3, stronger effect = lower value 0.982 | S. cerevisiae deletion strains, locus YKR091W, strain srl3, stronger effect = lower value 0.99 | S. cerevisiae deletion strains, locus YLL001W, strain dnm1, stronger effect = lower value 0.972 | S. cerevisiae deletion strains, locus YLL026W, stronger effect = lower value 0.995 | S. cerevisiae deletion strains, locus YLL041C, strain sdh2, stronger effect = lower value 0.997 | S. cerevisiae deletion strains, locus YLR027C, strain aat2, stronger effect = lower value 0.991 | S. cerevisiae deletion strains, locus YLR039C, strain RIC1, stronger effect = lower value 1.04 | S. cerevisiae deletion strains, locus YLR058C, strain SHM2, stronger effect = lower value 0.999 | S. cerevisiae deletion strains, locus YLR102C, strain apc9, stronger effect = lower value 0.996 | S. cerevisiae deletion strains, locus YLR113W, strain HOG1, stronger effect = lower value 0.996 | S. cerevisiae deletion strains, locus YLR221C, strain rsa3, stronger effect = lower value 1 | S. cerevisiae deletion strains, locus YLR258W, strain gsy2, stronger effect = lower value 1 | S. cerevisiae deletion strains, locus YLR262C, strain YPT6 (second series), stronger effect = lower value 1 | S. cerevisiae deletion strains, locus YLR262C, strain YPT6, stronger effect = lower value 0.979 | S. cerevisiae deletion strains, locus YLR268W, strain sec22, stronger effect = lower value 1.07 | S. cerevisiae deletion strains, locus YLR320W, strain mms22, stronger effect = lower value 1 | S. cerevisiae deletion strains, locus YLR330W, strain CHS5, stronger effect = lower value 1 | S. cerevisiae deletion strains, locus YLR342W, strain FKS1 (second series), stronger effect = lower value 1.01 | S. cerevisiae deletion strains, locus YLR342W, strain FKS1, stronger effect = lower value 0.985 | S. cerevisiae deletion strains, locus YLR357W, strain rsc2, stronger effect = lower value 0.969 | S. cerevisiae deletion strains, locus YLR370C, strain arc18, stronger effect = lower value 0.995 | S. cerevisiae deletion strains, locus YLR371W, strain rom2, stronger effect = lower value 1.01 | S. cerevisiae deletion strains, locus YLR384C, strain iki3, stronger effect = lower value 0.99 | S. cerevisiae deletion strains, locus YLR418C, strain cdc73, stronger effect = lower value 1.01 | S. cerevisiae deletion strains, locus YML016C, strain PPZ1, stronger effect = lower value 0.998 | S. cerevisiae deletion strains, locus YML032C, strain rad52, stronger effect = lower value 1.02 | S. cerevisiae deletion strains, locus YML120C, strain ndi1, stronger effect = lower value 1 | S. cerevisiae deletion strains, locus YML124C, strain tub3, stronger effect = lower value 1.01 | S. cerevisiae deletion strains, locus YMR058W, strain fet3, stronger effect = lower value 0.993 | S. cerevisiae deletion strains, locus YMR078C, strain ctf18, stronger effect = lower value 1 | S. cerevisiae deletion strains, locus YMR125W, strain sto1, stronger effect = lower value 0.975 | S. cerevisiae deletion strains, locus YMR129W, stronger effect = lower value 0.979 | S. cerevisiae deletion strains, locus YMR205C, strain PFK2, stronger effect = lower value 0.993 | S. cerevisiae deletion strains, locus YMR223W, strain ubp8, stronger effect = lower value 0.986 | S. cerevisiae deletion strains, locus YMR231W, strain pep5, stronger effect = lower value 0.982 | S. cerevisiae deletion strains, locus YMR263W, strain SAP30, stronger effect = lower value 1.01 | S. cerevisiae deletion strains, locus YMR307W, strain GAS1, stronger effect = lower value 0.964 and 0.971 | S. cerevisiae deletion strains, locus YNL067W, strain RPL9B, stronger effect = lower value 1.02 | S. cerevisiae deletion strains, locus YNL071W, strain lat1, stronger effect = lower value 0.986 | S. cerevisiae deletion strains, locus YNL128W, strain TEP1, stronger effect = lower value 1.01 | S. cerevisiae deletion strains, locus YNL153C, strain GIM3, stronger effect = lower value 1.01 | S. cerevisiae deletion strains, locus YNL175C, strain NOP13, stronger effect = lower value 0.994 | S. cerevisiae deletion strains, locus YNL183C, strain NPR1, stronger effect = lower value 0.935 | S. cerevisiae deletion strains, locus YNL197C, strain WHI3, stronger effect = lower value 1 | S. cerevisiae deletion strains, locus YNL209W, strain ssb2, stronger effect = lower value 0.992 | S. cerevisiae deletion strains, locus YNL224C, strain SQS1, stronger effect = lower value 1 | S. cerevisiae deletion strains, locus YNL233W, strain BNI4, stronger effect = lower value 1.01 | S. cerevisiae deletion strains, locus YNL248C, strain rpa49, stronger effect = lower value 0.961 | S. cerevisiae deletion strains, locus YNL250W, strain rad50, stronger effect = lower value 1.01 | S. cerevisiae deletion strains, locus YNL271C, strain bni1, stronger effect = lower value 1.01 | S. cerevisiae deletion strains, locus YNL298W, strain CLA4, stronger effect = lower value 1 | S. cerevisiae deletion strains, locus YNL307C, strain MCK1, stronger effect = lower value 1.01 | S. cerevisiae deletion strains, locus YNL322C, strain KRE1 (second series), stronger effect = lower value 0.993 | S. cerevisiae deletion strains, locus YNL322C, strain KRE1, stronger effect = lower value 0.998 and 0.989 | S. cerevisiae deletion strains, locus YNR049C, strain mso1, stronger effect = lower value 0.986 | S. cerevisiae deletion strains, locus YNR052C, strain pop2, stronger effect = lower value 1.01 | S. cerevisiae deletion strains, locus YOL006C, strain TOP1, stronger effect = lower value 1.05 | S. cerevisiae deletion strains, locus YOL012C, strain htz1 1.4 | S. cerevisiae deletion strains, locus YOL147C, strain pex11, stronger effect = lower value 1 | S. cerevisiae deletion strains, locus YOR001W, strain rrp6, stronger effect = lower value 0.985 | S. cerevisiae deletion strains, locus YOR061W, strain CKA2, stronger effect = lower value 1 | S. cerevisiae deletion strains, locus YOR069W, strain VPS5, stronger effect = lower value 1.01 | S. cerevisiae deletion strains, locus YOR070C, strain gyp1, stronger effect = lower value 0.991 | S. cerevisiae deletion strains, locus YOR080W, strain dia2, stronger effect = lower value 0.986 | S. cerevisiae deletion strains, locus YOR083W, strain WHI5 (second series), stronger effect = lower value 1.03 | S. cerevisiae deletion strains, locus YOR083W, strain WHI5, stronger effect = lower value 0.977 | S. cerevisiae deletion strains, locus YOR106W, strain vam3, stronger effect = lower value 0.993 | S. cerevisiae deletion strains, locus YOR136W, strain idh2, stronger effect = lower value 1.01 | S. cerevisiae deletion strains, locus YOR144C, strain elg1, stronger effect = lower value 1.01 | S. cerevisiae deletion strains, locus YOR184W, strain ser1, stronger effect = lower value 1.01 | S. cerevisiae deletion strains, locus YOR231W, strain MKK1, stronger effect = lower value 0.995 | S. cerevisiae deletion strains, locus YOR265W, strain rbl2, stronger effect = lower value 0.989 | S. cerevisiae deletion strains, locus YOR270C, strain vph1, stronger effect = lower value 0.921 | S. cerevisiae deletion strains, locus YOR290C, strain snf2, stronger effect = lower value 0.997 | S. cerevisiae deletion strains, locus YOR316C, strain cot1, stronger effect = lower value 1 | S. cerevisiae deletion strains, locus YPL051W, strain arl3, stronger effect = lower value 0.986 | S. cerevisiae deletion strains, locus YPL055C, strain LGE1, stronger effect = lower value 1 | S. cerevisiae deletion strains, locus YPL078C, strain atp4, stronger effect = lower value 0.986 | S. cerevisiae deletion strains, locus YPL106C, strain sse1, stronger effect = lower value 1.01 | S. cerevisiae deletion strains, locus YPL240C, strain hsp82, stronger effect = lower value 0.998 | S. cerevisiae deletion strains, locus YPL241C, strain CIN2, stronger effect = lower value 1 | S. cerevisiae deletion strains, locus YPL256C, strain CLN2, stronger effect = lower value 0.971 | S. cerevisiae deletion strains, locus YPR119W, strain clb2, stronger effect = lower value 1 | S. cerevisiae deletion strains, locus YPR141C, strain kar3, stronger effect = lower value 1.01 | S. cerevisiae deletion strains, locus YPR163C, strain tif3, stronger effect = lower value 1.01 | S. cerevisiae deletion strains, locus YPR167C, strain met16, stronger effect = lower value 1 | S. cerevisiae deletion strains, strain wtn01, stronger effect = lower value 1.02 | S. cerevisiae strains, strain wild type, stronger effect = lower value 1.01
